Among all 320,000 compounds or so, about 2,100 (0.66%) were called active. Inconclusive results (about 53%) are left out. The call rests on the fitted dose curve; in most records, active means well fitted inhibition curve with a large enough effect in the signal ratio, with a control signal flat (not every such curve was filed as active); inconclusive means small, poorly fitted or top-dose-only effect, or effect the other way, or a change in a side signal; inactive means flat fitted curve, though single readings scatter; the % refers to the signal ratio. What follows is part of a selection rich in actives, with near analogues and random picks from the rest.
assay: qHTS Assay for Lipid Storage Modulators in Drosophila S3 Cells; settings: BODIPY lipid droplet fluorescence, 18-24 h, cells fed with added oleic acid; cell number change: measured here: cell count max response; series mostly up to 46.1 µM; lipid storage change, negative = inhibition: at the top concentration;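 on cell number change: cells counted by Cell Tracker Red CMTPX staining in the red channel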; on lipid storage change, negative = inhibition: on the % scale 0 is the no-effect control and ±100 the full control effect
Summary of the method: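 Drosophila S3 cells got compounds at several concentrations plus oleic acid (400 uM solution). Laser-scanning cytometry with 488 nm excitation read lipid droplets at 500-530 nm and cells at 575-640 nm. Percent activity was relative to 20 uM Triacsin C.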
Potency means the concentration at half of the fitted maximal effect.

Row | SMILES | lipid storage change, negative = inhibition | cell number change | outcome | Potency
1 | CC(=O)C1=NN(c2ccc(Cl)cc2)C(c2ccc3c(c2)OCO3)N(C(C)=O)N1C (stereo not given) | 10.1% (inactive) | 4.72% |  | 
2 | O=C(Cc1c(F)cccc1Cl)NCCCn1ccnc1 |  | -2.56% | inactive | 
3 | Cc1cc2c(cc1S(=O)(=O)N1CCN(c3ccccc3)CC1)OCCN2C | 25.3% (inactive) | -3.46% |  | 
4 | Cc1ccc2ncnc(Nc3cccc(C(=O)O)c3)c2c1 | -2% (inactive) | -1.09% |  | 
5 | CSc1ccccc1OCc1cc(C(=O)NCCN2CCCc3ccccc32)no1 |  |  | inactive | 
6 | CCSc1nc(=S)n(CC)c(C)c1C(C)=O | -7.91% (inactive) | 11% |  | 
7 | CNC(=S)Nc1ccccc1-c1ccccc1 | -7.51% (inactive) | 1.9% |  | 
8 | O=C(NC1CCCCC1)N(CCN1CCCC1)Cc1cc2cc3c(cc2[nH]c1=O)OCCO3 |  |  | inactive | 
9 | O=C(Cc1ccccc1)NCC(=O)OCC(=O)c1cccc([N+](=O)[O-])c1 | -0.459% (inactive) | 9.41% |  | 
10 | Cc1cc(C)nc(NS(=O)(=O)c2ccc(NC(=O)CN3C(=O)S/C(=C\c4ccccc4)C3=O)cc2)n1 | 20.9% (inactive) | 8.32% |  | 
11 | CCOC(=O)NC(O)C(=O)c1ccc(F)cc1 (stereo not given) |  |  | inactive | 
12 | Cc1ccc(C2=NNC(=O)C(P(=O)(c3ccccc3)c3ccccc3)C2)cc1 (stereo not given) | 23.4% (inactive) | 21.3% |  | 
13 | COc1ccc(NC2CCCN(C(=O)CSc3ccccn3)C2)cc1OC (stereo not given) | -17.1% (inactive) | -4.53% |  | 
14 | Nc1c(C(=O)NCCc2ccccc2)nnn1Cc1ccc(Br)cc1F | 6.34% (inactive) | 2.88% |  | 
15 | CCC(C)n1[nH]c(=O)cc1N (stereo not given) | -1.97% (inactive) | 5.9% |  | 
16 | COc1ccccc1-c1nc(S(=O)(=O)c2ccccc2)c(N2CCOCC2)o1 | -22.5% (inactive) | 5.82% |  | 
17 | Cc1c(C(=O)Nc2ccc(OC(F)(F)F)cc2)sc2nc3n(c(=O)c12)CCC3 | -11.7% (inactive) | 2.69% |  | 
18 | O=C(COC(=O)C12CC3CC(CC(C3)C1)C2)Nc1ccc2[nH]c(=O)[nH]c2c1 |  |  | inactive | 
19 | Cc1ccc2nc(/C(C#N)=C\c3ccc([N+](=O)[O-])o3)[nH]c2c1 |  | -22.5% |  | 6.51 µM (active)
20 | Oc1[nH]c2ccccc2c1N=Nc1ccc(F)cc1 |  | -4.65% |  | 20.6 µM (active)
21 | COc1ccc(NC(=O)c2cccc(NC(=O)c3ccccc3)c2)c(OC)c1 | -15.5% (inactive) | -2.85% |  | 
22 | CCOC(=O)CN1NC2(CCC(C)CC2)NC1=S (stereo not given) |  | 16.5% |  | 18.4 µM (active)
23 | COc1ccc(CNc2ncccn2)cc1OC | -2.64% (inactive) | 2.02% |  | 
24 | O=C1/C(=C\c2ccco2)CCC/C1=C\c1ccco1 |  | -21.3% |  | 20.6 µM (active)

Row | SMILES | lipid storage change, negative = inhibition | cell number change | outcome | Potency
25 | COC(=O)COc1ccc(S(=O)(=O)N2CCCCCC2)cc1 | 9.35% (inactive) | 19.9% |  | 
26 | O=C(NN1C(=O)C2C3C=CC(C4CC34)C2C1=O)c1ccc(Cl)c(Cl)c1 (stereo not given) | -0.569% (inactive) | 1.92% |  | 
27 | O=C(CN1C(=O)NC2(CCCC2)C1=O)Nc1ccccc1-c1ccccc1 | 7.06% (inactive) |  |  | 
28 | Cc1ccc(S(=O)(=O)Nc2ccc3nc(C)sc3c2)cc1 | -16% (inactive) | -22.9% |  | 
29 | CC1Cc2ccccc2N1C(=O)CSc1nnc(Cn2nnc3ccccc32)n1C (stereo not given) |  | -16.3% | inactive | 
30 | O=c1[nH]c(C2CCCN(S(=O)(=O)c3cccc(F)c3)C2)nc2c1nnn2Cc1ccccc1 (stereo not given) |  | 10.8% | inactive | 
31 | CCCN1CCc2c(sc(NC(=O)c3ccc(S(=O)(=O)N4CCN(C(=O)OCC)CC4)cc3)c2C(N)=O)C1 | -19.6% (inactive) | -7.97% |  | 
32 | O=C(CSc1ncccn1)Nn1cnnc1 |  | -0.567% |  | 7.31 µM (active)
33 | Cc1ccc(C(O)(C(=O)NNc2ccc3ccccc3n2)c2ccc(C)cc2)cc1 | -4.95% (inactive) | -2.27% |  | 
34 | Nc1nc(-c2ccccc2)nn1C(=O)c1ccco1 | -0.905% (inactive) | -9.73% |  | 
35 | COc1ccccc1C1=CC(=O)C[C@H](c2ccc(Cl)cc2)C1 | 12.6% (inactive) | -15.5% |  | 
36 | CC1CCN(CC(=O)Nc2nc(-c3ccccc3)cs2)CC1 | -4.89% (inactive) | 10.6% |  | 
37 | CN1C(=S)SC(C)(NO)C1(C)C (stereo not given) |  | -11.6% |  | 5.17 µM (active)
38 | NC(=O)C1=C[C@@H](C2CCCCC2)C[C@@H](OCCCCO)O1 | 5.82% (inactive) | 1.59% |  | 
39 | C=CCNC(=S)NNC(=O)C(CCCC)CC(C)O (stereo not given) |  | -5.26% |  | 29.1 µM (active)
40 | COc1ccc(S(=O)(=O)NCC2CCCO2)cc1C(=O)O (stereo not given) | -1.07% (inactive) | 10.7% |  | 
41 | CCN1CCN(CC(O)COCCOc2ccc(Br)cc2)CC1 (stereo not given) | -7.14% (inactive) | 4.7% |  | 
42 | CC1(C)C(C=C(Cl)Cl)C1C(=O)N(Cc1ccc(Cl)cc1)C1CCS(=O)(=O)C1 (stereo not given) |  | -12% |  | 8.2 µM (active)
43 | Cc1nc2ccc(NS(=O)(=O)c3ccccc3F)cc2s1 | 12.6% (inactive) | 3.06% |  | 
44 | COc1ccccc1Cn1c(C)nc2ccccc21 | 10.5% (inactive) | 10.6% |  | 
45 | COCCCn1c(=O)c2sccc2n2c(CCCC(=O)NCc3ccccc3)nnc12 |  | 12.6% | inactive | 
46 | COc1cccc(CNC(=O)c2ccc(NC(=O)CC3SC(N4CCCCC4)=NC3=O)cc2)c1 (stereo not given) |  | 11.7% | inactive | 
47 | Cc1cccc(COc2ccc(/C=N/NC(=O)c3nnn(-c4nonc4N)c3C)cc2)c1 | -3.17% (inactive) | 11.5% |  | 
48 | CC1CN(S(=O)(=O)c2ccc(C(=O)Nc3nnc(-c4ccccn4)o3)cc2)CC(C)O1 (stereo not given) | -3.48% (inactive) | 10.4% |  | 

Row | SMILES | lipid storage change, negative = inhibition | cell number change | outcome | Potency
49 | CCOCCCNc1nc2c(C)cccn2c(=O)c1/C=C1\SC(=S)N(C(C)CC)C1=O (stereo not given) |  | 29.9% |  | 0.461 µM (active)
50 | O=C(COC(=O)Cc1ccc(Br)cc1)NC1CCCCCC1 | -20.9% (inactive) | -16.9% |  | 
51 | COc1ccc(CC(=O)NNC(=O)CSc2nnc(C)n2-c2ccccc2)cc1 |  | -9.57% | inactive | 
52 | CCCN(CC(=O)Nc1ccccc1OC)C(=O)CCC(=O)c1ccc(Cl)s1 | -3.74% (inactive) | -12.8% |  | 
53 | CCOc1ccc(-c2ccc(NS(=O)(=O)c3cc([N+](=O)[O-])c(C)c([N+](=O)[O-])c3)cc2)nn1 |  | -5.38% |  | 23.1 µM (active)
54 | O=C(OC(C(=O)Nc1ccc(Cl)cc1C(F)(F)F)c1ccccc1)C1=COCCO1 (stereo not given) | 6% (inactive) | -1.65% |  | 
55 | CCOC(=O)C(=O)C1=C(N2CCOCC2)/C(=C\c2cccc([N+](=O)[O-])c2)CC1 |  | -9.52% | inactive | 
56 | COc1ccc(C(=O)OCCc2sc[n+](CC(=O)c3ccccc3)c2C)cc1 |  | 15.7% | inactive | 
57 | C=CCn1c(O)c(C=Nc2ccc(Cc3ccncc3)cc2)c(=O)[nH]c1=S | 11.8% (inactive) | 1.96% |  | 
58 | C[N+]1(CCC(=O)c2ccccc2)CCCCC1 |  | 3.5% | inactive | 
59 | Cc1cc(NS(=O)(=O)c2ccc(NC(=O)COc3ccc(Br)cc3)cc2)nc(C)n1 |  |  |  | 18.4 µM (active)
60 | O=C1Nc2ncccc2OC1CCO (stereo not given) |  | -19.3% |  | 25.9 µM (active)
61 | COc1ccccc1/C=N/OC(=O)c1ccc(F)cc1 | -0.325% (inactive) | 3.91% |  | 
62 | C=CCNC(=O)c1ccccc1NC(=O)c1ccc(Cl)c(S(=O)(=O)Nc2ccccc2)c1 |  | -6.78% | inactive | 
63 | COc1ccc(OCc2nnc(SCC(=O)NC3CC3)n2C)cc1 |  | 16.2% | inactive | 
64 | OCCN(Cc1ccccc1)CC1CC2C=CC1C2 (stereo not given) |  | 0.638% |  | 29.1 µM (active)
65 | COCCNc1nc(-c2ccccc2)nc2ccccc12 | 3.19% (inactive) | -1.08% |  | 
66 | CC1=CC(C)(C)NC(=S)N1C(C)c1ccccc1 (stereo not given) | 9.59% (inactive) | 20.7% |  | 
67 | CCOC(=O)CC(NC(=O)c1cc2ccccc2oc1=O)c1cccc([N+](=O)[O-])c1 (stereo not given) | 11.5% (inactive) | 11.6% |  | 
68 | CCCNC(=O)Cn1cnc2sc(C(=O)N3CCCC(C(=O)OCC)C3)c(C)c2c1=O (stereo not given) | 9.28% (inactive) | -16.1% |  | 
69 | COc1ccc(N2CCN(CC(=O)c3ccc(Cl)cc3)CC2)cc1 |  |  |  | 6.51 µM (active)
70 | COc1ccc(C2=NN(C(=O)CSc3ncccn3)C(c3ccc(OC)cc3)C2)cc1 (stereo not given) | -17.9% (inactive) | -13.6% |  | 
71 | O=C(COC(=O)c1cccs1)Nc1ccccc1C(F)(F)F | -1.51% (inactive) | -6.32% |  | 
72 | COCCNC(=O)C(OC(=O)c1cc2oc(C)cc2n1C)C(C)C (stereo not given) | -24.2% (inactive) | 9.13% |  | 

Row | SMILES | lipid storage change, negative = inhibition | cell number change | outcome | Potency
73 | COc1cccc(CNCC(O)COc2ccc(C(=O)c3ccccc3)cc2)c1 (stereo not given) | 0.646% (inactive) | -29.5% |  | 
74 | Cc1cc2nnc(SCC(=O)Nc3cccc(S(=O)(=O)N4CCOCC4)c3)n2c2ccccc12 | 2.35% (inactive) | 5.18% |  | 
75 | COc1ccc(S(=O)(=O)NC2CCCC2)cc1Cl | -23% (inactive) |  |  | 
76 | COc1ccc(/C=N/N=C2/NC(=O)C(c3ccccc3)(c3ccccc3)S2)cc1 |  | 1.45% |  | 16.4 µM (active)
77 | Cc1ccccc1N=C1N=C(N)c2ccccc21 | 3.18% (inactive) | 4.71% |  | 
78 | COc1ccc(/C=C/C(=O)N2CCN(c3ccccc3)CC2)cc1S(=O)(=O)N1CCOCC1 | 21.1% (inactive) |  |  | 
79 | Cc1nc2nc(SCc3ccccc3)[nH]n2c(=O)c1CCC(C)C | -19.4% (inactive) | 19.7% |  | 
80 | Cc1cc(C)c2[nH]c(=O)c(CN(C(=O)C3CCCO3)C3CCCC3)cc2c1 (stereo not given) | 3.45% (inactive) | 9.83% |  | 
81 | CN(C)CCCNCCCNC(=O)c1ccncc1 | -3.34% (inactive) | 10.5% |  | 
82 | CC(=O)N1CC(C)Sc2ccc(S(=O)(=O)NCCc3ccc(C)cc3)cc21 (stereo not given) |  | -15.2% |  | 6.51 µM (active)
83 | O=C(O)/C=C/C(=O)NC1CCC(CC2CCC(NC(=O)/C=C/C(=O)O)CC2)CC1 (stereo not given) | 5.98% (inactive) | 16.5% |  | 
84 | CCC(C)[C@H](NC(=O)NCc1ccc(Cl)cc1)C(=O)O (stereo not given in full) | 0.0506% (inactive) | 4.5% |  | 
85 | O=C(COC(=O)c1ccccc1Nc1ccccc1)NCc1ccccc1Cl | -6.32% (inactive) | -4.27% |  | 
86 | CCOCCCNCc1c(Cl)cccc1Cl | 1.39% (inactive) | 5.68% |  | 
87 | COc1ccccc1NC(=O)Nc1c(C)nn(C)c1C | 4.48% (inactive) | 22.1% |  | 
88 | COc1cc(C(=O)OCC(=O)N2CCC(Cc3ccccc3)CC2)cc(OC)c1OC | 27.5% (inactive) |  |  | 
89 | O=C(COC(=O)COc1ccc(Nc2ccccc2)cc1)NCc1ccco1 | -4.12% (inactive) | 8.25% |  | 
90 | NS(=O)(=O)c1ccc(CCNC(=O)C(=O)NCC2OCCN2S(=O)(=O)c2ccc(Cl)cc2)cc1 (stereo not given) | 12.9% (inactive) | -8.07% |  | 
91 | CC(=O)N(Cc1cccnc1)Cc1cc2ccc(C)cc2[nH]c1=O | 15.6% (inactive) | -7.01% |  | 
92 | CCCCn1c(=O)nc2n(-c3ccc(Cl)cc3)c3ccccc3cc-2c1=O | 16.3% (inactive) |  |  | 
93 | CCOC(=O)Cn1c(=O)c2c(nc3n2CCS3)n(C)c1=O | 11.5% (inactive) | 2.48% |  | 

Source: PubChem BioAssay AID2685 (National Center for Advancing Translational Sciences (NCATS), 2010)
